From PubChem BioAssay
The source made the active and inactive calls. Unless noted, the rule behind the calls is not given here.

Key:
[1] = compound effects on lung adenocarcinoma cell viability – A549, calcein-AM fluorescence, 48 h, basal, profiling panel (AID 1162); conditions: higher = more signal; note: test concentration not given here
[2] = compound effects on differentiated 3T3-L1 adipocyte viability – cell-based, 3T3-L1 adipocytes, calcein-AM fluorescence, 48 h, basal, profiling panel (AID 1163); conditions: 3T3-L1 adipocytes viability, higher = more signal; note: test concentration not given here
[3] = compound effects on hepatocellular carcinoma cell viability – HepG2, calcein-AM fluorescence, 48 h, basal, profiling panel (AID 1164); conditions: higher = more signal; note: test concentration not given here
[4] = compound effects on multiple myeloma cell viability – MM1S, calcein-AM fluorescence, 48 h, basal, profiling panel (AID 1165); conditions: higher = more signal; note: test concentration not given here
[5] = calcein-AM signal in unstimulated myeloma cells – cell-based, calcein-AM fluorescence, 48 h, PK04 Diversity Set, profiling panel (AID 1166); conditions: RPMI8226 myeloma viability, higher = more signal;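 note: cells grown under basal conditions without added stimulus; test concentration not given here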
[6] = JC-1 mitochondrial signal, unstimulated HepG2 cells – cell-based, JC-1 fluorescence, 24 h, 100 nL compound, profiling panel (AID 1167); conditions: HepG2 mitochondrial potential, higher = more signal; note: test concentration not given here
[7] = JC-1 mitochondrial signal, unstimulated adipocytes – cell-based, JC-1 fluorescence, 3T3-L1 adipocytes, 24 h, 100 nL compound, profiling panel (AID 1168); conditions: JC-1 mitochondrial fluorescence, higher = more signal, called active from +8 up or from −8 down; note: test concentration not given here
[8] = JC-1 mitochondrial signal, unstimulated myeloma cells – cell-based, JC-1 fluorescence, RPMI8226, 24 h, 100 nL compound, profiling panel (AID 1169); conditions: JC-1 mitochondrial potential fluorescence, higher = more signal; note: test concentration not given here
[9] = JC-1 mitochondrial signal, unstimulated MM1S myeloma – cell-based, JC-1 fluorescence, 24 h, 100 nL compound, profiling panel (AID 1170); conditions: MM1S mitochondrial potential, higher = more signal; note: test concentration not given here
[10] = resazurin metabolic signal in A549 cells – cell-based, resazurin fluorescence, 24 h, PK04 Diversity Set, profiling panel (AID 1171); conditions: A549 viability, higher = more signal, called active from +8 up or from −8 down; note: test concentration not given here
[11] = resazurin metabolic signal in HepG2 cells – cell-based, resazurin fluorescence, 24 h, PK04 Diversity Set, profiling panel (AID 1172); conditions: HepG2 viability, higher = more signal; note: test concentration not given here
[12] = budding yeast growth changes without added modifier – OD600, strain BY4716, 24 h, basal condition, primary screen (AID 1173); conditions: S. cerevisiae BY4716 growth, OD600, 24 h; higher = more signal, called active from +8 up or from −8 down
[13] = viability profiling in MM1S myeloma cells – cell-based, resazurin fluorescence, basal, 24 h, PK04 Diversity Set, profiling panel (AID 1174); conditions: higher = more signal, called active from +8 up or from −8 down; note: test concentration not given here
[14] = target: Dihydroorotate dehydrogenase (quinone), mitochondrial (Plasmodium falciparum (isolate 3D7)) (UniProt Q08210); assay: inhibition of P. falciparum DHODH – biochemical, C-terminal His tag, absorbance 600 nm, primary screen (AID 1175); conditions: PfDHODH enzyme, DCIP absorbance 600 nm; higher = more signal, called active from +8 up or from −8 down;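 note: recombinant parasite enzyme with a five histidine tag at its C terminus; test concentration not given here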
Dihydroorotate dehydrogenase (quinone), mitochondrial (Plasmodium falciparum (isolate 3D7)), sequence (Q08210 whole entry, looked up): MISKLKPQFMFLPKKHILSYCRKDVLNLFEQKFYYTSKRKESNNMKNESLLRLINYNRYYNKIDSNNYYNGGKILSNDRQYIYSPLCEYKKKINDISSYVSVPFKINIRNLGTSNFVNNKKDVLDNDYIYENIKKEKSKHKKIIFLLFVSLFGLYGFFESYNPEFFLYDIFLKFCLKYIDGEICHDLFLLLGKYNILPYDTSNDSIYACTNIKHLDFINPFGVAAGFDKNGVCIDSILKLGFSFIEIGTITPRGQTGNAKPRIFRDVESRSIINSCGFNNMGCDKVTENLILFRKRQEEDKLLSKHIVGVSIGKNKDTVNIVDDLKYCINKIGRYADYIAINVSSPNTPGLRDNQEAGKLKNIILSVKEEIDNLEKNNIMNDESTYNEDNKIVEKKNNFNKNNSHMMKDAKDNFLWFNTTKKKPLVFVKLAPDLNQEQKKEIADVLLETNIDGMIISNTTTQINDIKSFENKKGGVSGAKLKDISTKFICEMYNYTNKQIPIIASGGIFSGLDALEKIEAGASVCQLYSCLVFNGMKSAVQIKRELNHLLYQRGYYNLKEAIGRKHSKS

[15] = inhibition of PAO1 biofilm formation – strain PAO1, LB-PBS medium, absorbance 600 nm, primary screen (AID 1176); note: test concentration not given here; conditions: P. aeruginosa PAO1 growth/biofilm, A600, 12 h; higher = more signal
[16] = growth modulation of vineyard yeast isolate – strain RM11-1a, OD600, basal, 24 h, primary screen (AID 1177);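 note: cultures grown under basal conditions with no added stressor; test concentration not given here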; conditions: S. cerevisiae RM11-1a growth, OD600, 24 h; higher = more signal, called active from +8 up or from −8 down
[17] = growth of efflux-deficient E. coli DRC39 – strain DRC39, OD650, 24 h, E. coli filamentation inducers, primary screen (AID 1178);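 note: growth measured as culture turbidity by optical density at 650 nm; test concentration not given here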; conditions: E. coli DRC39 acrAB, higher = more signal, called active from +8 up or from −8 down
[18] = growth of efflux-deficient E. coli DRC39 – strain DRC39, OD650, 48 h, E. coli filamentation inducers, primary screen (AID 1179);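 note: screen aims at cell division blockers that make cells filament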; conditions: E. coli DRC39 delta-acrAB growth, higher = more signal, called active from +8 up or from −8 down
[19] = viability profiling in RPMI8226 myeloma cells – cell-based, resazurin fluorescence, basal, 24 h, PK04 Diversity Set, profiling panel (AID 1180); conditions: higher = more signal;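 note: RPMI8826 multiple myeloma cell line at 5000 cells per well; test concentration not given here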
[20] = target: E3 ubiquitin-protein ligase XIAP (Homo sapiens) (UniProt P98170); assay: small molecules binding XIAP protein – biophysical, small-molecule microarray, fluorescence 635 nm, primary screen (AID 1181); conditions: higher = more signal;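 note: score merges 667 nm emission and signal to noise over triplicate slides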
E3 ubiquitin-protein ligase XIAP (Homo sapiens), sequence (P98170 whole entry, looked up): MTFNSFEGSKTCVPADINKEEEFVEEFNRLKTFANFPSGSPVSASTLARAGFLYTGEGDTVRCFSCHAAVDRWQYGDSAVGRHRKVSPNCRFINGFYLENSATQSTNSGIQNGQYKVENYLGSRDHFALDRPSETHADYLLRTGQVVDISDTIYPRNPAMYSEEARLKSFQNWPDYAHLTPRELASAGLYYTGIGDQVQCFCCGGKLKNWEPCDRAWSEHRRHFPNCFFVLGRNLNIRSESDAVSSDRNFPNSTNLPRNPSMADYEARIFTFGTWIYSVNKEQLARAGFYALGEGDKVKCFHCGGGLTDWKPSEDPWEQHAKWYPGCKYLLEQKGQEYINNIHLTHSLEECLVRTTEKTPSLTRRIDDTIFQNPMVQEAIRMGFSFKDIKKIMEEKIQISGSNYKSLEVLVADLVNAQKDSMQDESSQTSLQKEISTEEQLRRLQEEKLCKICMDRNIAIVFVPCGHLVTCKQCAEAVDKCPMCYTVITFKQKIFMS

Compound	z-score [1]	z-score [2]	z-score [3]	z-score [4]	z-score [5]	z-score [6]	z-score [7]	z-score [8]	z-score [9]	z-score [10]	z-score [11]	z-score [12]	z-score [13]	composite z-score [14]	z-score [15]	z-score [16]	z-score [17]	z-score [18]	z-score [19]	composite z-score [20]
COc1ccc([Si](C)(C)[C@@H]2[C@@H](CC(=O)N3Cc4ccccc4C[C@H]3CO)O[C@]3(C(=O)N(Cc4cccc(N5C(=O)COc6ccccc65)c4)c4ccccc43)[C@H]2C)cc1	0.196	1.34	0.553	-0.296	-1.47	0.411	1.52 (inactive)	-1.17	-0.974	-0.751 (inactive)	0.645	-1.17 (inactive)	-1.84 (inactive)	-1.32 (inactive)	1.92 (inactive)	1.39 (inactive)	1.53 (inactive)	1.53 (inactive)	-0.748	0.188
CC[C@@H]1C=C(C(=O)O)[C@H](c2ccc(C(C)C)cc2)N1S(=O)(=O)c1ccc(C)cc1	-0.658	-0.178	-0.391	-0.683	-0.251	-0.961	0.495 (inactive)	-0.971	-0.574	-0.42 (inactive)	-0.892	-1.01 (inactive)	-0.725 (inactive)	-0.976 (inactive)	0.16 (inactive)	-1.27 (inactive)	-0.862 (inactive)	0.133 (inactive)	-2.23	0.198
O=C(NCC(O)CO)[C@@]1(Cc2ccccc2)COC(c2ccc(OCCCO)cc2)=N1 (stereo not given in full)	-0.0736	-0.183	-0.283	-0.467	-0.164	-0.201	-0.817 (inactive)	-0.805	-0.89	-0.0991 (inactive)	0.55	-0.339 (inactive)	-0.322 (inactive)	-0.815 (inactive)	0.385 (inactive)	0.0962 (inactive)	0.187 (inactive)	0.276 (inactive)	0.0244	-0.135
C=C(C)[C@@H]1CC=C(C(O)C2C=CC3C(=O)N(Cc4ccccc4)C(=O)C3N2n2cnnc2)CC1 (stereo not given in full)	-0.675	0.233	-1.05	0.364	-0.176	-0.458	-0.403 (inactive)	0.666	-2.13	0.159 (inactive)	-0.429	0.349 (inactive)	-0.893 (inactive)	-0.295 (inactive)	0.878 (inactive)	-0.616 (inactive)	0.518 (inactive)	-0.66 (inactive)	-0.334	1.74
C=CCN1C(=O)[C@]2(COC(c3ccc(OCCCO)cc3)=N2)Cc2ccccc21	0.78	1.94	0.641	-1.22	-0.326	0.53	0.625 (inactive)	-0.808	-0.599	-0.183 (inactive)	0.653	-1.8 (inactive)	-0.99 (inactive)	-1.5 (inactive)	0.286 (inactive)	-0.675 (inactive)	0.695 (inactive)	1.54 (inactive)	-0.126	0.0933
[N-]=[N+]=NCc1ccccc1C[C@]1(C(=O)NCC(O)CO)COC(c2ccc(OCCCO)cc2)=N1 (stereo not given in full)	-0.226	-0.314	0.0226	-1.02	-1.29	-0.727	-0.491 (inactive)	-1.26	-0.714	2.56 (inactive)	0.0117	-1.46 (inactive)	-2.31 (inactive)	0.0291 (inactive)	0.19 (inactive)	-0.325 (inactive)	-0.0949 (inactive)	0.0564 (inactive)	-0.902	-0.163
CCCCC(=C=CC[C@H](O)c1ccccc1OCCO)C[C@H](O)c1cc(Cl)cc(Cl)c1O	0.441	-0.0739	0.105	-3.29	-2.59	-0.605	0.201 (inactive)	-0.655	-1.13	0.135 (inactive)	-0.268	-4.13 (inactive)	-0.392 (inactive)	-1.69 (inactive)	0.33 (inactive)	0.31 (inactive)	0.504 (inactive)	0.32 (inactive)	-0.45	-0.138
C=CCC(OC(C)=O)[C@@H]1[C@@H](N(Cc2cc3ccccc3o2)C(=O)c2cccc3ccccc23)c2cc(OCCCO)ccc2N1C(=O)Cc1ccc(OC)cc1 (stereo not given in full)	0.323	1.28	0.222	0.381	-1.05	2.46	-0.0309 (inactive)	0.181	0.177	-1.38 (inactive)	-1.29	-0.149 (inactive)	-1.17 (inactive)	0.507 (inactive)	-0.334 (inactive)	0.196 (inactive)	-0.386 (inactive)	-0.725 (inactive)	-1.17	0.211
COC(=O)[C@@]1(Cc2ccc(OC)cc2)[C@H]2c3cc(C(=O)N4CCCC4)n(C[C@H](O)CO)c3C[C@H]2CN1C(=O)c1ccccc1	-0.892	-0.113	0.255	-1.05	0.197	1.76	0.585 (inactive)	0.933	-1.03	0.336 (inactive)	-0.0006	1.92 (inactive)	-0.579 (inactive)	-0.475 (inactive)	-0.306 (inactive)	1.04 (inactive)	0.305 (inactive)	0.644 (inactive)	-0.595	-0.0251
